This is part of a sample that, as a whole, favours compounds with a hit. Of some 83,000 tested, about 20% had one in any assay.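 Each cell line was grown in a 96-well plate and treated with one concentration of compound for 48 hours. Values below 10 were considered active.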 A number with no mark means an inactive call. Calls of active or inactive are those of the source.
Legend:
Test in all cases: NCI-60 one-dose screen, 48 h (100 = growth as untreated, 0 = no growth, -100 = all killed)
Conditions in all cases: 10 µM unless noted
NCI-H23 lung = test system: NCI-H23 lung
NCI-H226 lung = test system: NCI-H226 lung
NCI-H322M lung = test system: NCI-H322M lung
HOP-62 NSCLC = test system: HOP-62 NSCLC
NCI-H460 lung = test system: NCI-H460 lung
HOP-92 NSCLC = test system: HOP-92 NSCLC
NCI-H522 lung = test system: NCI-H522 lung
A549/ATCC NSCLC = test system: A549/ATCC NSCLC
786-0 renal = test system: 786-0 renal
COLO 205 colon = test system: COLO 205 colon
DU-145 prostate = test system: DU-145 prostate
K-562 leukemia = test system: K-562 leukemia
MALME-3M melanoma = test system: MALME-3M melanoma
MDA-MB-231 breast = test system: MDA-MB-231 breast
RXF 393 renal = test system: RXF 393 renal
SF-268 CNS = test system: SF-268 CNS
SF-295 CNS = test system: SF-295 CNS
SF-539 CNS = test system: SF-539 CNS
UACC-257 melanoma = test system: UACC-257 melanoma
M14 melanoma = test system: M14 melanoma

| Structure (SMILES) | growth (NCI-H23 lung) | growth (NCI-H226 lung) | growth (NCI-H322M lung) | growth (HOP-62 NSCLC) | growth (NCI-H460 lung) | growth (HOP-92 NSCLC) | growth (NCI-H522 lung) | growth (A549/ATCC NSCLC) | growth (786-0 renal) | growth (COLO 205 colon) | growth (DU-145 prostate) | growth (K-562 leukemia) | growth (MALME-3M melanoma) | growth (MDA-MB-231 breast) | growth (RXF 393 renal) | growth (SF-268 CNS) | growth (SF-295 CNS) | growth (SF-539 CNS) | growth (UACC-257 melanoma) | growth (M14 melanoma) [%] |
| --- | --- | --- | --- | --- | --- | --- | --- | --- | --- | --- | --- | --- | --- | --- | --- | --- | --- | --- | --- | --- |
| COc1ccccc1/C(C)=N/NC(=O)CSc1nc2ccccc2c(=O)n1Cc1ccc(S(N)(=O)=O)cc1 | 96.7% | 95.5% | 90% | 93.5% | 100% | 105% | 82.1% | 95.2% | 97.3% | 119% | 108% | 98.2% | 103% | 96.6% | 95.9% | 89.2% | 93.9% | 94.4% | 95.4% | 108 |
| CCNC(=O)Oc1ccc(/C(=C(\C)c2ccccc2)c2ccc(OCCN(CC)CC)cc2)cc1 | 78.9% | 95.6% | 99% | 96.2% | 86.6% | 70.9% | 93.7% | 65.5% | 66.3% | 52.2% | 95.4% | 18.9% | 81.1% | 87.2% | 70.6% | 80.1% | 43.5% | 60.9% | -0.741% (active) | 39.7 |
| COc1ccc(C(=O)c2nc3ccccc3n2CC(=O)c2ccc(Cl)cc2)cc1 | 30.9% | 37.5% | 84.8% | 42.4% | 68.7% | 54.4% | -22.3% (active) | 81.4% | 34.7% | 111% | 35.2% |  | 46% | 35.6% | 27.8% | 41.7% | 10.2% | 16.4% | 37.4% |  |
| COc1cc(/C=C\c2cc(OC)c(OC)c(OC)c2)cc(N)c1OC | 83.6% | 97.8% | 81.3% | 79.8% | 104% | 78.4% | 58.6% | 93.1% | 82.3% | 104% | 110% |  | 77.9% | 88.6% | 105% | 93.3% | 73.7% | 84.3% | 87.5% |  |
| O=C(Cc1ccccc1)NNc1nc(Cl)nc(N2CCN(C(c3ccccc3)c3ccccc3)CC2)n1 | 83% | 94.2% | 89.7% | 98.6% | 102% | 74.3% | -26.6% (active) | 98.5% | 95.4% | 98.6% | 110% | 9.78% (active) | 99.6% | 84.4% | 85.8% | 100% | 98.6% | 102% | 90.6% | 81.6 |
| CC(=O)Oc1ccc(/C=N/NC(N)=S)nc1 | 37.8% | 32.1% | 92.8% | 74.5% | 96.4% | 63.9% | 74.5% | 98.2% | 53.3% | 92.7% | 81.5% |  | 97.8% | 87.1% | 34.7% | 66.5% | 104% | 20.4% | 81.4% | 58.2 |
| Cc1nc(N)nc(N[C@@H](C)c2nc3cccc(NCc4ccc(C(=O)NO)cc4)c3c(=O)n2-c2ccccc2)n1 | 63.9% | 81% | 80.1% | 75.1% | 76.3% | 50.1% | 35.3% | 90.5% | 93.9% | 47.3% | 86.9% | 47.8% | 37.7% | 81% | 65% | 87.1% | 104% | 75.9% | 58.3% | 73.7 |
| CN1CCC(=C(c2ccccc2)c2ccccc2)C(c2ccccc2)C1 (configuration not stated) | 88.1% | 96.3% | 96.7% | 101% | 103% | 82.8% | 85.2% | 90.8% | 95.1% | 83% | 104% | 106% | 104% | 94.8% | 88% | 97.8% | 99.3% | 101% | 105% | 112 |
| N#CC1=C(N)Oc2c(cnn2-c2ccc([N+](=O)[O-])cc2[N+](=O)[O-])C1c1ccccc1 (configuration not stated) | 104% | 97% | 97.7% | 98.3% | 103% | 75.6% | 95.3% | 103% | 114% | 111% | 114% |  | 99.8% | 105% | 110% | 102% | 93.3% | 98.2% | 94.1% |  |
| O=C(Cn1c(C(=O)c2ccccc2)nc2ccccc21)c1ccc(F)cc1 | 67.3% | 84% | 75% | 78.2% | 98.6% | 77.3% | -9.34% (active) | 79.3% | 75.9% | 119% | 96.6% |  | 57.2% | 46.7% | 45.5% | 73.3% | 62.9% | 78.8% | 75.2% |  |
| CCN(CC)c1ccc(C(=O)c2ccccc2)cc1 | 96.4% | 87.9% | 97.9% | 91.2% | 104% | 89.6% | 87.2% | 89.4% | 103% | 111% | 102% | 95.2% | 95.3% | 100% | 111% | 96.9% | 101% | 97.7% | 96.1% | 102 |
| Nc1c(C(=O)Nc2cccc3cnccc23)sc2nc3c(cc12)C(=O)CCC3 | 92.6% | 92.7% | 102% | 90.5% | 78.2% | 80.5% | 40.4% | 87.4% | 91.3% | 108% | 103% | 46.3% | 88.3% | 83.4% | 92.2% | 96.4% | 74.9% | 93.6% | 95.6% | 74.6 |
| COc1ccc(C/C(C)=C(/c2ccc(OCCCN(C)C)cc2)c2ccc(OC(C)=O)cc2)cc1 | 80.7% | 98% | 94.5% | 83.2% | 73.1% | 64.5% | 95.5% | 74.3% | 63.2% | 50.1% | 89.2% | 3.38% (active) | 79% | 66.8% | 65.6% | 71% | 27.1% | 72.6% | 73.6% | 50.6 |
| Cc1cccc(C)c1N=c1oc2ccc(Cl)cc2nc1-c1ccccc1O | 78.6% | 88.1% | 88.6% | 112% | 97.2% | 55.9% | 82.9% | 96.7% | 90% | 89.7% | 120% |  | 105% | 83.6% | 90.9% | 92.1% | 106% | 99.5% | 90.8% |  |
| C=C(C)[C@@H]1CC[C@]2(C(=O)N[C@H](CO)Cc3ccccc3)CC[C@]3(C)[C@H](CC[C@@H]4[C@@]5(C)CCCNC(C)(C)[C@@H]5CC[C@]43C)[C@@H]12 | -71.9% (active) | -55.7% (active) | -86% (active) | -86.2% (active) | -86.2% (active) | -88.5% (active) | -79.2% (active) | -83.1% (active) | -90.7% (active) | -83.4% (active) | -87.4% (active) |  | -82.9% (active) | -87.1% (active) | -91.5% (active) | -81.2% (active) | -91.8% (active) | -87.7% (active) | -88.8% (active) |  |
